Measurements taken from PubChem BioAssay AID1159580 (chemical genetic matrix, 2015).
Hit rate of the full screen: of about 5,500 compounds, about 2,000 (36%) were called active. Roughly 18% stayed inconclusive and do not appear here. Cut-off read from the data, not from the text of the source: active = normalized growth mostly below about 0.91 (no sharp cut-off); inconclusive = no clear call, values can overlap the other calls; inactive = mostly above about 0.92. The list shows a part of the results.

Test: chemical genetic growth profiling, strain panel (AID 1159580);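 note: tested at 20 µM; growth read once vehicle control cultures reached saturation at 30 °C; 1 = growth at the plate median or of vehicle wells; lower values mean less growth of the strain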
Conditions: S. cerevisiae deletion strains, growth OD

Measured: normalized growth

CC12CCC(OC(=O)c3ccccc3)CC1CCc1ccccc12 (configuration not stated)
active: locus YEL061C, strain CIN8 (second series), hits give low values 0.841 | locus YER016W, strain bim1, hits give low values 0.907
inactive: locus YAL021C, strain ccr4, hits give low values 0.986 | locus YAL026C, strain drs2, hits give low values 0.99 | locus YAL030W, strain snc1, hits give low values 0.999 | locus YBL061C, strain skt5, hits give low values 0.995 | locus YBR009C, strain hhf1, hits give low values 1 | locus YBR023C, strain chs3, hits give low values 0.995 | locus YBR171W, strain sec66, hits give low values 0.968 | locus YBR231C, strain swc5, hits give low values 0.939 | locus YBR279W, strain paf1, hits give low values 1.01 | locus YCL011C, strain gbp2, hits give low values 1 | locus YCL016C, strain dcc1, hits give low values 0.991 | locus YCL061C, strain MRC1, hits give low values 0.998 | locus YCL069W, strain vba3, hits give low values 0.996 | locus YCR088W, strain abp1, hits give low values 0.984 | locus YDL005C, strain med2, hits give low values 0.987 | locus YDL040C, strain nat1, hits give low values 0.979 | locus YDR001C, strain nth1, hits give low values 0.985 | locus YDR069C, strain doa4, hits give low values 0.98 | locus YDR137W, strain rgp1, hits give low values 0.964 | locus YDR159W, strain sac3, hits give low values 0.99 | locus YDR195W, strain ref2 0.964 | locus YDR297W, strain sur2, hits give low values 0.995 | locus YDR334W, strain swr1, hits give low values 0.959 | locus YDR335W, strain msn5, hits give low values 0.997 | locus YDR392W, strain spt3, hits give low values 0.866 | locus YEL003W, strain gim4, hits give low values 0.985 | locus YEL037C, strain rad23, hits give low values 0.991 | locus YER015W, strain faa2, hits give low values 0.998 | locus YER111C, strain swi4, hits give low values 0.988 | locus YER155C, strain BEM2 (second series), hits give low values 0.967 | locus YFR010W, strain ubp6, hits give low values 0.992 | locus YGL167C, strain pmr1, hits give low values 0.981 | locus YGL173C, strain kem1, hits give low values 0.987 | locus YGL227W, strain vid30, hits give low values 0.986 | locus YGL240W, strain doc1, hits give low values 0.952 | locus YGL253W, strain hxk2, hits give low values 1.01 | locus YHR013C, strain ard1, hits give low values 0.855 | locus YHR027C, strain rpn1, hits give low values 0.999 | locus YHR142W, strain chs7, hits give low values 1.01 | locus YJL092W, strain hpr5, hits give low values 0.989 | locus YJL095W, strain BCK1 (second series), hits give low values 1 | locus YJL115W, strain asf1, hits give low values 0.989 | locus YJL129C, strain trk1, hits give low values 0.999 | locus YJL154C, strain vps35, hits give low values 0.992 | locus YJL164C, strain tpk1, hits give low values 0.989 | locus YJL166W, strain qcr8, hits give low values 1 | locus YJL187C, strain SWE1, hits give low values 1 | locus YKL160W, strain elf1, hits give low values 1 | locus YKR026C, strain gcn3, hits give low values 0.965 | locus YKR091W, strain srl3, hits give low values 0.984 | locus YLL001W, strain dnm1, hits give low values 1.01 | locus YLL026W, hits give low values 0.993 | locus YLL041C, strain sdh2, hits give low values 0.994 | locus YLR027C, strain aat2, hits give low values 1.01 | locus YLR221C, strain rsa3, hits give low values 1 | locus YLR258W, strain gsy2, hits give low values 1 | locus YLR262C, strain YPT6 (second series), hits give low values 1.04 | locus YLR320W, strain mms22, hits give low values 1 | locus YLR342W, strain FKS1, hits give low values 0.987 | locus YLR357W, strain rsc2, hits give low values 0.986 | locus YLR370C, strain arc18, hits give low values 0.995 | locus YLR384C, strain iki3, hits give low values 1 | locus YML120C, strain ndi1, hits give low values 1 | locus YMR058W, strain fet3, hits give low values 1 | locus YMR125W, strain sto1, hits give low values 0.975 | locus YMR129W, hits give low values 0.986 | locus YMR205C, strain PFK2, hits give low values 1.01 | locus YMR231W, strain pep5, hits give low values 0.99 | locus YNL071W, strain lat1, hits give low values 0.992 | locus YNL209W, strain ssb2, hits give low values 0.997 | locus YNL248C, strain rpa49, hits give low values 1.01 | locus YNL322C, strain KRE1 (second series), hits give low values 0.982 | locus YNR049C, strain mso1, hits give low values 0.994 | locus YOR001W, strain rrp6, hits give low values 0.999 | locus YOR070C, strain gyp1, hits give low values 1.01 | locus YOR080W, strain dia2, hits give low values 0.965 | locus YOR083W, strain WHI5, hits give low values 0.995 | locus YOR106W, strain vam3, hits give low values 1.01 | locus YOR265W, strain rbl2, hits give low values 0.998 | locus YOR270C, strain vph1, hits give low values 1.06 | locus YOR290C, strain snf2, hits give low values 0.955 | locus YPL051W, strain arl3, hits give low values 1 | locus YPL078C, strain atp4, hits give low values 1.01 | locus YPL106C, strain sse1, hits give low values 0.992 | locus YPL240C, strain hsp82, hits give low values 0.988

C[C@]12CC[C@@H](O)C[C@H]1CCc1ccccc12
inactive: locus YBR021W, strain FUR4, hits give low values 0.967 | locus YBR229C, strain ROT2, hits give low values 1.01 | locus YCL029C, strain bik1, hits give low values 1 | locus YDL035C, strain GPR1, hits give low values 1.01 | locus YDL074C, strain BRE1, hits give low values 1.04 | locus YDL101C, strain DUN1, hits give low values 1.01 | locus YDL185W, strain tfp1, hits give low values 1.01 | locus YDL192W, strain arf1, hits give low values 0.999 | locus YDR101C, strain arx1, hits give low values 1.01 | locus YDR162C, strain NBP2, hits give low values 1.04 | locus YDR318W, strain mcm21, hits give low values 1 | locus YDR388W, hits give low values 1.01 | locus YDR502C, strain sam2, hits give low values 0.989 | locus YEL061C, strain CIN8, hits give low values 1.02 | locus YER110C, hits give low values 0.999 | locus YER155C, strain BEM2, hits give low values 1.01 | locus YER167W, strain BCK2, hits give low values 1.02 | locus YGL078C, strain dbp3, hits give low values 0.966 | locus YGL086W, strain mad1, hits give low values 0.989 | locus YGL248W, strain PDE1, hits give low values 1 | locus YGR135W, strain pre9, hits give low values 0.992 | locus YGR252W, strain gcn5, hits give low values 0.94 | locus YHR030C, strain SLT2, hits give low values 1.02 | locus YHR079C, strain IRE1 (second series), hits give low values 0.997 | locus YHR094C, strain hxt1, hits give low values 0.999 | locus YHR129C, strain ARP1, hits give low values 1.02 | locus YHR200W, strain rpn10, hits give low values 1.01 | locus YIL066C, strain RNR3, hits give low values 1.05 | locus YIL073C, strain SPO22, hits give low values 1.04 | locus YIL125W, strain kgd1, hits give low values 0.996 | locus YIR030C, strain dcg1, hits give low values 1.01 | locus YJL095W, strain BCK1, hits give low values 1 | locus YJL134W, strain LCB3, hits give low values 1.02 | locus YJL168C, strain set2, hits give low values 1 | locus YJL187C, strain SWE1 (second series), hits give low values 1 | locus YKL009W, strain mrt4, hits give low values 1.01 | locus YKL068W, hits give low values 1.01 | locus YKL085W, strain MDH1 (second series), hits give low values 1.02 | locus YKL085W, strain MDH1, hits give low values 1.02 | locus YKR001C, strain vps1, hits give low values 0.977 | locus YLR039C, strain RIC1, hits give low values 0.918 | locus YLR058C, strain SHM2, hits give low values 1.02 | locus YLR102C, strain apc9, hits give low values 1 | locus YLR262C, strain YPT6, hits give low values 0.968 | locus YLR268W, strain sec22, hits give low values 1 | locus YLR371W, strain rom2, hits give low values 1.04 | locus YLR418C, strain cdc73, hits give low values 0.973 | locus YML016C, strain PPZ1, hits give low values 1.02 | locus YML032C, strain rad52, hits give low values 0.99 | locus YML124C, strain tub3, hits give low values 1 | locus YMR078C, strain ctf18, hits give low values 1 | locus YMR223W, strain ubp8, hits give low values 0.985 | locus YMR307W, strain GAS1, hits give low values 1.07 | locus YNL067W, strain RPL9B, hits give low values 1 | locus YNL233W, strain BNI4, hits give low values 1.01 | locus YNL250W, strain rad50, hits give low values 1.04 | locus YNL271C, strain bni1, hits give low values 1.01 | locus YNL298W, strain CLA4, hits give low values 0.989 | locus YNL307C, strain MCK1, hits give low values 1 | locus YNR052C, strain pop2, hits give low values 0.987 | locus YOL006C, strain TOP1, hits give low values 1.09 | locus YOL012C, strain htz1 1.06 | locus YOL147C, strain pex11, hits give low values 1.01 | locus YOR061W, strain CKA2, hits give low values 1.03 | locus YOR069W, strain VPS5, hits give low values 1.02 | locus YOR136W, strain idh2, hits give low values 0.995 | locus YOR144C, strain elg1, hits give low values 1 | locus YOR184W, strain ser1, hits give low values 0.978 | locus YOR316C, strain cot1, hits give low values 1 | locus YPL241C, strain CIN2, hits give low values 1.02 | locus YPR119W, strain clb2, hits give low values 1 | locus YPR141C, strain kar3, hits give low values 1.02 | locus YPR163C, strain tif3, hits give low values 1 | locus YPR167C, strain met16, hits give low values 0.997 | strain wtn01, hits give low values 0.99
